The results in this text go back to PubChem BioAssay AID940 (Emory University Molecular Libraries Screening Center, 2007).

SMILES strings stand for the structures. Among all 260,000 compounds or so, about 2,200 (0.85%) were called active. This is one part of a sample in which actives are shown more often than they occur. A number with no mark means an inactive call.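 Rule for the calls: active = compounds whose cAMP rise, as percent of the full-agonist control response, exceeds 60; inactive = the rest.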

Chain of Prostaglandin E2 receptor EP2 subtype (Homo sapiens) (P43116 whole entry, looked up): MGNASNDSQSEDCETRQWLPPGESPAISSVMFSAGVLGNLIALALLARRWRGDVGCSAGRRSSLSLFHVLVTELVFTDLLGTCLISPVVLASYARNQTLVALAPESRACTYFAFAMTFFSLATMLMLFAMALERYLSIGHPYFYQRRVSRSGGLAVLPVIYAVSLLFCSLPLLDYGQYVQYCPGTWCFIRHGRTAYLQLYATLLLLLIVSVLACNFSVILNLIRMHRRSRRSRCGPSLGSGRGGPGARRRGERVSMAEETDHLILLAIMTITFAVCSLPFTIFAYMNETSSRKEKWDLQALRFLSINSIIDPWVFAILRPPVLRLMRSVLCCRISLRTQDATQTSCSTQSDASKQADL

The test has as its target Prostaglandin E2 receptor EP2 subtype (Homo sapiens) (UniProt P43116). Description: EP2 receptor modulators, cAMP readout, primary screen, cell-based, HTRF cAMP, PGE2 stimulation (AID 940).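 Note: rat C6 glioma line stably carrying human EP2 under a CMV promoter; the protocol text gives 20 µM as final concentration; 100% = response of wells given 1 µM PGE2.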 The conditions noted are these: EP2-expressing cells, cAMP HTRF FRET, PGE2 co-stimulation; at 25 µM; hits give high values. A general note: In TR-FRET formats the signal depends on donor and acceptor labels being close together.
In the case of `CN(C)c1ccc(/C=N/N(Cc2ccccc2)c2ccccc2)cc1`, the induction is 23.9%.
Next, `Cc1occc1-c1nnc(SCC(=O)Nc2ccc3c(c2)OCO3)n1Cc1ccco1`: 25.1%; `CCOc1ccc2[nH]c(=O)c(CN(Cc3ccccc3)Cc3nnnn3C3CCCC3)cc2c1`: -7.93%.
With `Cc1cccc2cc(CN(Cc3cccs3)Cc3nnnn3C3CCCCC3)c(=O)[nH]c12` the figure was 70.9% (active); with `O=C(NCCc1ccco1)c1nn(Cc2ccccc2)c(=O)c2ccccc12`, 44.9%; with `CCOc1cccc(/C(O)=C2/C(=O)C(=O)N(CCN3CCOCC3)C2c2ccc(C)o2)c1` (stereo not drawn), -20%.
Consider `COc1ccccc1Cc1nnc(NC(=O)c2cnc(SC)nc2)s1`, for which the induction is -0.63%.
On to `Cc1ccc(-c2c(C)[nH]n3c(=O)c4c(nc23)CCC4)cc1`, for which the induction is -89.9%.
With `O=C(COC(=O)c1cccc(Br)c1)Nc1cccc2c1C(=O)c1ccccc1C2=O` the figure was -14.5%.
Next, `O=C(c1cc2sccc2n1Cc1ccc(F)cc1)N1CCc2ccccc21`: 63% (active).
Next, `CN(C)C(=O)CN1N=C(C(C)(C)C)Cn2c(cc3sccc32)C1=O`: -24.7%; `CCCn1c(=O)[nH]c2c(C(N)=O)nc(-c3ccccc3F)nc21`: -12.9%; `CC1CCCN(CC(=O)N2CCN(C(=O)CN3CCCC(C)C3)CC2)C1` (stereo not drawn): -44.2%.
On to `COc1cc(-c2nnc(SCC(=O)N3CCC(C)CC3)o2)cc(OC)c1OC`, for which the induction was -36.6%.
Next, `CCOC(=O)c1sc2nc(C)nc(SCC(N)=O)c2c1C`: 9.11%.
As for `Clc1ccc(C=Nc2ccc3c(c2)Cc2ccccc2-3)c(Cl)c1`, the induction is 6.77%.
With `Cc1ccc(Cn2c3ccccc3n3c(SCC(=O)N4CCc5ccccc54)nnc23)cc1` the figure was -8.29%; with `Cc1cccc(Cn2c(N3CCN(c4ccccc4)CC3)nc3c2c(=O)n(C)c(=O)n3C)c1`, 67.6% (active).
Next, `CN1CCN(C(c2ccccc2Cl)c2nnnn2C2CCCCC2)CC1` (stereo not drawn): -13.7%; `O=C(Nc1cccc2ccccc12)C1CCN(C(=O)c2cccc(Cl)c2)CC1`: -52%.
Next, `CC1(C)CC2CC(C)(CN2c2ncnc3ccc(Br)cc23)C1` (stereo not drawn): 70% (active); `CCC(c1nnnn1C1CCCC1)N(Cc1cccs1)Cc1cc2cccc(C)c2[nH]c1=O` (stereo not drawn): 46.6%; `CC1CCN(c2nc3c(c(=O)[nH]2)CCN(Cc2cn(CC(=O)O)c4ccccc24)C3)CC1`: -3.4%.
For the molecule `C=CCNC(=O)CSc1nc(-c2ccc(OC)cc2)cc(C(F)(F)F)n1`, the induction was -95.2%.
With `Cc1ccccc1CN1CCC(N2CCCCC2)CC1` the figure was -20.6%; with `Cc1cc(=O)[nH]c(SCC(N)=O)c1C#N`, 24.2%; with `CCOC(=O)c1c(-c2cccc(C)c2)csc1NC(=O)c1c(-c2ccccc2)noc1C`, 34.1%.
With `COC(=O)c1sc2[nH]c(=S)n(N)c(=O)c2c1C` the figure was 78.1% (active); with `CCCN(CC)c1nc2c(C)cccn2c(=O)c1/C=C1\SC(=S)N(CCCOC)C1=O`, 23%.
With `Cc1cc(C)nc(N2CCC(C(=O)NCC(N)=O)CC2)n1` the figure was -4.46%; with `c1ccc(-c2cc(N3CCCCC3)c3ccccc3n2)cc1`, 40.2%; with `CCc1ccc2oc(=O)cc(CN3CCCCC3C)c2c1` (stereo not drawn), 64.2% (active).
Consider `Cc1ccc(-c2nsc3c(SCC(=O)N(C)C4CCCCC4)ncnc23)cc1`, for which the induction is 34.6%.
Next, `COc1cccc(CN2CCN(C(=O)CCn3nnc4ccccc43)[C@@H](C)C2)c1`: -13.9%; `COC(=O)C1=C(C)N(C)C(=S)NC1c1ccccc1` (stereo not drawn): -3.11%; `O=C(Nc1ccccc1N1CCCCC1)c1ccc2nccnc2c1`: 87.1% (active).
With `O=c1cc(N2CCN(Cc3ccccc3)CC2)c(-c2ccccc2)n[nH]1` the figure was -2.25%; with `C/C(Cl)=C\CSc1nc(N2CCOCC2)c2c(c1C#N)CC(C)(C)OC2`, 67.7% (active).
